Only some compounds are listed: those with a hit (about 8.9% of all), similar ones and a draw of the others.
KB-3-1 tox = qHTS assay for MDR1-selective chemotherapeutics: Primary screen using the parental adenocarcinoma cell KB-3-1 | KB-3-1 viability, CellTiter-Glo ATP luminescence, 72 h | Potency, µM (top dose mostly 46.1 µM), usual class: cytotoxic | 400,000 compounds, 1.4% hits; further: potency means the concentration at half of the fitted maximal effect; on the % scale 0 is the no-effect control and ±100 the full control effect; nearly all actives have a fitted effect of over 60% in size
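Viability of parental KB-3-1 cells, measured by CellTiter-Glo luminescence, followed a 72 h incubation at 37 °C with pinned compounds in phenol-red-free DMEM containing 10% FBS.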
MCF10A rereplic = A quantitative high throughput screen for small molecules that induce DNA re-replication in MCF 10a normal breast cells; AID 624296, 2012; MCF 10A DNA re-replication, Hoechst nuclear intensity, 48 h; 350,000 compounds, 2.9% hits; Potency, µM (series often up to 46.1 µM), without a hit: top-dose activity, positive = re-replication, usual class: activators; further: potency means the concentration at half of the fitted maximal effect; % of control where 0% means no effect; nearly all actives have a fitted effect of over 50% in size
D3 antag = qHTS of D3 Dopamine Receptor Antagonist: qHTS. D(3) dopamine receptor (Homo sapiens), P35462. D3R cells, DiscoveRx beta-arrestin luminescence, antagonist mode; hits give low values. max response, negative = inhibition, %. 360,000 compounds, 2.5% hits; in the data active means max response below about -50%; inconclusive means no clear call, values can overlap the other calls; further: on the % scale 0 is the no-effect control and ±100 the full control effect
Target sequence (P35462 whole entry, looked up): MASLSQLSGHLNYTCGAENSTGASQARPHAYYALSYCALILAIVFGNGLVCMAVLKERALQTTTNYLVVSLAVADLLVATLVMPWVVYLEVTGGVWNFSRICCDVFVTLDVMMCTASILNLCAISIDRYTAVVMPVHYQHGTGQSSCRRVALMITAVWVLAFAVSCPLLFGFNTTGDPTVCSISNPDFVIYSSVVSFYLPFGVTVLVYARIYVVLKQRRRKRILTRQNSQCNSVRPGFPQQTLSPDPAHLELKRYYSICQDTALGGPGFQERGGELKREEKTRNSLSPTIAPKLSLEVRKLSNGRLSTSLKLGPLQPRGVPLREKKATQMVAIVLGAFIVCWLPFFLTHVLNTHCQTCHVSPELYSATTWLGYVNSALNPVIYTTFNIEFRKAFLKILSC
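Cells plated overnight at 1500 cells/well, then exposed to library compounds with dopamine controls for 90 minutes at 37 degrees C. DiscoveRx reagent added for 30–60 minutes at room temperature; luminescence read, quantitative HTS format.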
SW480 rereplic = A quantitative high throughput screen for small molecules that induce DNA re-replication in SW480 colon adenocarcinoma cells; AID 624297, 2012; SW480 DNA re-replication, Hoechst DNA content imaging, 48 h; 340,000 compounds, 1.8% hits; Potency, µM (titrated, usually from 46.1 µM), inactives show at the top dose re-replication activation, hits mostly activators; further: potency means the concentration at half of the fitted maximal effect; % of control where 0% means no effect; nearly all actives have a fitted effect of over 55% in size
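Compounds, transferred as 23 nL by pin tool, were incubated with cells for 48 hr; DNA content per nucleus was then quantified by Hoechst staining and fluorescence plate imaging.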
D3 ag = qHTS of D3 Dopamine Receptor Agonist: qHTS. D(3) dopamine receptor (Homo sapiens), P35462. D3R DiscoveRx beta-arrestin cells, luminescence, 90 min. max activation, %. 410,000 compounds, 0.58% hits. AID 652048, 2013; in the data active means max activation above about 30%; further: 0% is about no effect
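Cells at 1500/well, incubated overnight, then treated with pinned compounds (dopamine as control) for 90 min at 37 degrees C. DiscoveRx reagent added for 30 - 60 minutes at room temperature; luminescence read.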
KB-V1 MDR tox = qHTS assay for MDR1-selective chemotherapeutics: Primary screen using the drug-selected MDR subline cells KB-V1; 400,000 compounds, 3.4% hits; Potency, µM (series often up to 46.1 µM), hits mostly cytotoxic; KB-V1 MDR cells viability, CellTiter-Glo, 72 h; further: potency means the concentration at half of the fitted maximal effect; on the % scale 0 is the no-effect control and ±100 the full control effect; nearly all actives have a fitted effect of over 60% in size
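Cells of the MDR subline KB-V1 are plated, dosed with compound at multiple concentrations, and incubated 72 h at 37 degrees C; CellTiter-Glo is then added and luminescence read after 10 min.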
* hit, by the source's call; i = inactive; ? = inconclusive; nt = not tested or not shown; ! = a repeat was not active. Unless noted, the call rests on the fitted dose curve; in most records, active means well fitted curve in the direction sought with a large enough effect; inconclusive means small, poorly fitted or top-dose-only effect, or another doubt; inactive means no such curve, though single readings can be large; an effect the other way counts as inactive or inconclusive.

SMILES	KB-3-1 tox	MCF10A rereplic	D3 antag	SW480 rereplic	D3 ag	KB-V1 MDR tox
CCCCCCCSc1cc(OC)c(CCN(C)C)cc1OC	?	?	-66*	?	-16	?
[2H]C([2H])([2H])[C@H](N)Cc1ccccc1	nt	nt	nt	nt	7	nt
Cc1ccc(C(=O)N[C@@H](C)CN2C3=NC[C@H](Cc4ccccc4)N3C[C@H]2Cc2ccc(O)cc2)cc1Br	?	?	-27	13µM*	-23	i
CCOC(=O)[C@]12Cc3cc(Cl)ccc3[C@H]1N(C1CCCCC1)C(=O)c1cc(OC)ccc12	1µM*	nt	-123*	nt	-13	5.8µM*
O=C(O)c1cccc2nc3ccccc3nc12	i	0%	-2	8.2µM*	9	i
CC(C)CCON=O	nt	0%	nt	4%	-12	nt
CCN(CC)C(=O)c1ccc(NC(=O)c2cccc(C(F)(F)F)c2)cc1	i	-1%	-24	?	-15	i
CCCNC1=C(C)C(=O)C2=C(C1=O)C(COC(N)=O)[C@]1(OC)C3NC3CN21 (some centres not stated)	18µM*	-29%	-11	6%	-1	i
C[C@]12CC[C@@H]3c4ccc(O)c(O)c4CC[C@H]3[C@@H]1CC[C@@H]2O	?	-3%	0	?	-10	i
Cn1cccc1/C=C1\C(=O)NC(=O)N(Cc2ccco2)C1=O	?	1%	-18	3%	-12	i
CCOC(=O)N1CCN(C(=O)C(CC(C)C)NS(=O)(=O)c2ccc3c(c2)oc(=O)n3C)CC1 (configuration not stated)	i	?	16	-5%	7	i
CN1CCN(c2oc(-c3ccc(COc4ccccc4)o3)nc2C#N)CC1	i	nt	nt	nt	0	i
Cc1nc2cc(C(F)(F)F)ccc2n1C1CCN(Cc2nnnn2Cc2cccs2)CC1	i	3%	-5	-3%	-3	?
CC(=O)Nc1ccccc1C(=O)OCc1ccc(C(=O)c2ccccc2)cc1	?	?	48	25%	11	6.5µM*
O=C(c1cc([N+](=O)[O-])ccc1N1CCNCC1)N1CCOCC1	i	-3%	7	-24%	2	i
Cc1ccccc1[N+](=O)[O-]	?	16%	-16	-5%	3	i
COC(=O)C1=C(c2ccc(F)cc2OCc2ccccc2)C[C@@H]2CC[C@H]1N2C(=O)NCc1ccc(C)cc1	?	-4%	-11	?	-24	i
O=C(NCCc1ccccc1)[C@@H]1CC=C[C@@H]2CCN(Cc3ccc(Cl)c(Cl)c3)C(=O)[C@@H]21	?	?	-5	?	8	16µM*!
CN1C(=O)NC(=O)/C(=C\C=C\c2ccccc2[N+](=O)[O-])C1=O	?	?	-30	15µM*	-2	i
O=C1NC(=O)C(CCc2ccncc2)(Cc2cccc(Cl)c2Cl)C(=O)N1c1ccc(Br)cc1 (configuration not stated)	5.2µM*	4.6µM*	14	12µM*	5	8.2µM*
O=[N+]([O-])c1ccc(N(CCO)CCO)c2c1no[n+]2[O-]	4.6µM*	nt	-99*	nt	-23	21µM*
Cc1c(O)c(=O)ccn1C	i	?	-24	-14%	-12	i
O=C(c1ccc2c(c1)ncn2C1CCCCC1)N1CCC2(CC1)OCCO2	?	13µM*	38	12µM*	-2	9.2µM*
O=[As]O[As]=O (configuration not stated)	nt	11%	nt	4%	nt	nt
O=C(Oc1ccc2ccc(OC(=O)N3CCCCCC3)cc2c1)N1CCCCCC1	i	?	?	5%	-4	i
SMILES	KB-3-1 tox	MCF10A rereplic	D3 antag	SW480 rereplic	D3 ag	KB-V1 MDR tox
COc1ccccc1N1CCN(Cc2ccc(Br)s2)CC1	i	10%	-69*	21%	-6	?
CC1CC2CC(=O)CCC2(C)C2CCC3(C)C(O)CCC3C12 (configuration not stated)	?	nt	24	nt	4	5.8µM*
O=C(O)CSCC(=O)N(Cc1ccccc1)c1nc(-c2ccccc2)c(-c2ccccc2)s1	i	?	-12	12%	-2	i
Fc1ccc2c(c1)nnn2C1CCN(Cc2ccccc2)CC1	i	1%	-78*	0%	-9	i
COC(=O)[C@]1(C)N[C@H](CN(C)S(=O)(=O)c2ccc(-c3ccccc3)cc2)[C@@H]2C(=O)N(Cc3ccccc3)C(=O)[C@@H]21	i	?	26	4%	-1	i
C=CCn1c(O)c(C(CC)=NCCC2=CCCCC2)c(=O)[nH]c1=O	i	14%	15	-20%	3	8.9µM*
CCCCCSc1cc(OC)c(CCN)cc1OC	21µM*	?	-8	16µM*	-5	?
Fc1ccc(Cn2nnnc2CN2CCC(n3nnc4cc(C(F)(F)F)ccc43)CC2)cc1	i	26µM*	6	-6%	-8	?
CCc1cc(OC)c(C[C@H](C)N)cc1OC	nt	nt	nt	nt	2	nt
O=C(Cn1c(=O)oc2cc(S(=O)(=O)N3CCCC3)ccc21)Nc1cccc(C(F)(F)F)c1	i	?	0	35%	4	i
FC(F)(F)c1ccc2c(c1)ncn2C1CCN(Cc2nnnn2C2CCCCC2)CC1	?	18%	-13	-1%	2	7.3µM*
COc1ccccc1N1CCN(Cc2ccccc2)CC1	i	-2%	-113*	-5%	-5	i

Compound activity (PubChem)
